Compound activity from PubChem.
mHTT CaM bind – mutant huntingtin-calmodulin interaction inhibitors – biochemical, AlphaScreen, primary screen; P42858; AlphaScreen His-mHTT/GST-CaM binding, luminescence; inhibition, % at 15 µM; hit rate 3.6% among 190,000;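 further: 0% = both proteins with DMSO and 100% = one protein alone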
Pf apPOL block – Pf-apPOL inhibitors, biochemical, fluorescence | hit rate 0.25% among 210,000 | Plasmodium falciparum apicoplast DNA polymerase (apPOL) | AID 1794808, 2022 | inhibition, % at 10 µM | Recombinant Pf-apPOL, molecular beacon fluorescence, 1.5 h
An asterisk follows results filed as active; nt = no result given; ! = not active in a repeat. Hits are enriched below; roughly 3.6% of the tested compounds scored in any of these assays. No stated cut-off is given here; in the data, active means inhibition above about 50%; inactive means the rest.

SMILES | mHTT CaM bind | Pf apPOL block
COCCN(Cc1cccs1)C(=O)C1CN(S(C)(=O)=O)CC12CCCCC2 (stereo not drawn) | 7.6 | -2.7
CC(=O)N1CCN(c2cccc(F)c2)C(=O)C1C (stereo not drawn) | -5.0 | 0.6
CC(CNC(=O)C1CC1)OC12CC3CC(CC(C3)C1)C2 (stereo not drawn) | -6.7 | nt
COc1ccc(CNC(=O)c2sc3nc(-c4ccccc4)cn3c2C)cc1 | 1.0 | -3.1
COCCn1cc2c3c(cccc31)CN(C(=O)c1ccc(Br)o1)CC2 | 75.8* | -7.3
Cc1nc(C2CCN(Cc3sccc3C)CC2)n[nH]1 | -2.4 | -6.3
CCOc1ccc(CN2CCN(C(=O)c3ccncc3)CC2)cc1 | 2.5 | -4.4
CCOc1cc(/C=C2/SC(=O)NC2=O)cc([N+](=O)[O-])c1O | 28.0 | -2.1
CCOc1ccc(S(=O)(=O)N=C2C=CC(=O)c3ccccc32)cc1 | 72.0* | -4.4
CC1=NN(c2ccc(Cl)c(C(=O)O)c2)C(=O)/C1=C/c1ccc(Cl)cc1 | 6.0 | 3.0
Cc1nc([N+](=O)[O-])c2n1CC(c1ccccc1)=NN2c1ccc([N+](=O)[O-])cc1 | 58.0* | -3.7
COc1cccc(Nc2ncc3c(n2)CCN(Cc2cc(OC)ccc2OC)C3)c1 | 35.4 | -6.0
CC(=O)N1c2c(cc(Br)cc2S(=O)(=O)N2CCc3ccccc3C2)CC1C (stereo not drawn) | 58.0* | -2.6
Clc1cccc(Cl)c1CNc1ccc2c(c1)OCO2 | 68.9* | -2.8
COc1ccc(/C=C2\SC(=O)N(CNc3ccccc3OC)C2=O)cc1 | 32.0 | -2.0
CCCCC1(CO)C(=O)N(c2ccccc2)N(c2ccccc2)C1=O | nt | -12.4
Cc1cc(I)cc(C)c1NC(=O)c1ccccc1 | -7.8 | -8.6
COc1ccc(C(=O)ON=C2C=CC(=O)C=C2)cc1 | 53.0* | -2.7
COc1ccc(N2C(=O)CCC(C(=O)Nc3cc(OC)ccc3OC)C2c2ccc(F)cc2)cc1 (stereo not drawn) | 38.0 | -1.6
Cc1cccc(OCc2nc(C(=O)N3CCCCC3)cs2)c1C | 9.0 | 0.8
CCOC(=O)Cc1ccc(NC(=O)N2CCC3(CC2)Nc2ccccc2-n2cccc23)cc1 | 75.6* | 3.7
Cc1cccc(-c2nc(C3CCN(S(=O)(=O)c4cccs4)CC3)no2)c1 | -6.6 | -5.7
O=C1CC(c2cccs2)CC2=C1C(c1ccc(Cl)cc1Cl)Nc1ccccc1N2 (stereo not drawn) | -2.0 | 3.2
COc1ccc(S(=O)(=O)N=C2C=C(Nc3cccc(C)c3)C(=O)c3ccccc32)cc1 | 91.0* | -16.3
Cc1cccc(NC(c2ccc(Cl)cc2)c2ccc3cccnc3c2O)n1 (stereo not drawn) | 98.0* | -12.0
SMILES | mHTT CaM bind | Pf apPOL block
COc1ccc(S(=O)(=O)Nc2ccc3c(c2)OCO3)cc1Br | 24.1 | nt
Cc1ccnc(Nc2nc(-c3ccccc3)cs2)c1 | -2.6 | -3.0
Cc1ccc(C)c(S(=O)(=O)Nc2ccc3oc(=O)sc3c2)c1 | 24.0 | 72.6*
O=C(NC(Nc1ccccc1)C(Cl)(Cl)Cl)c1ccc([N+](=O)[O-])cc1 (stereo not drawn) | 31.0 | -0.5
O=C1[C@H](Cc2ccccc2)NC/C=C\C[C@H](c2ccc(Cl)cc2)N1Cc1ccccc1 | 81.6* | -1.0
COc1cc(/C=C/c2ccc3cccc(O)c3n2)cc([N+](=O)[O-])c1O | 93.0* | -4.7
CCOC(=O)CSc1ncnc2c1nnn2Cc1ccc(Cl)cc1 | -24.5 | -6.3
Cc1cccc(/C=C/c2ccc3cccc(O)c3n2)c1O | 38.2 | -2.6
Cn1cnnc1SCC(=O)Nc1ccccc1 | 1.3 | -2.7
Cc1ccc(Cl)cc1N1CCN(C(=O)C2(S(=O)(=O)c3ccc(Cl)cc3)CC2)CC1 | 92.0* | 0.9
CN(C)c1ccc(CNc2ccc3c(c2)ncn3C(C)(C)C)cc1 | 78.0* | -3.5
COc1ccc(NC(=O)C2C(C=C(Cl)Cl)C2(C)C)cc1 (stereo not drawn) | -35.5 | -5.6
CC(=O)Nc1cc(C(=O)NC2CCCC2)c2ccc(C)nc2c1 | 100.3* | 16.5
CC(C)CN1CCC(=O)N([C@H](COc2ccccc2)Cc2ccccc2)CC1 | 19.1 | -6.2
c1csc(C2=NN3C(C2)c2ccccc2OC3c2ccsc2)c1 (stereo not drawn) | 27.0 | -25.6
Cc1ccc(NC(=O)Cn2cc3c(n2)CCCCC3)cc1Cl | -2.6 | -8.1
Cc1onc(-c2ccccc2)c1C(=O)NN | -2.0 | -4.6
O=C(NCc1ccco1)N1CCC(N2CCN(Cc3ccccc3)C2=O)CC1 | 2.3 | -4.3
Cc1nc(C)c2c(n1)N(CC1CCCO1)C(=O)C2 (stereo not drawn) | 14.1 | 2.7
CCCCC(=O)NC(N)=Nc1nc2ccccc2o1 | -5.0 | -4.8
O=C1C(Br)CC2CC1CC(Br)C2=O (stereo not drawn) | -5.0 | -1.1
CN1CCN(c2ccc(-c3ccc(C(=O)Nc4ccccc4)cc3)cn2)CC1 | 3.1 | -1.9
CCS(=O)(=O)c1ncc(Cl)c(C(=O)Nc2ccc(Oc3ccccc3)cc2)n1 | 98.2* | -3.3
CC1(C)CC(=O)C2=C(C1)N=C1c3ccccc3C(=O)C1C2c1cccc(Br)c1 (stereo not drawn) | 61.0* | -2.7
O=C1NN(c2cccc(Br)c2)C(=O)/C1=C/c1ccc(O)cc1 | 26.0 | 1.3
SMILES | mHTT CaM bind | Pf apPOL block
COCCCNC(=O)N1CCCCCC1c1ccc(Cl)cc1 (stereo not drawn) | 4.0 | 72.2*
COc1ccc(O)c(C(=O)C=Cc2ccc3c(c2)OCCO3)c1 | 60.9* | 5.7
Cc1cc(S(=O)(=O)N2CCC(c3noc(-c4cccc(F)c4)n3)CC2)ccc1F | -4.6 | -6.8
O=C1NC(c2ccccc2)Nc2c1sc1nc3c(cc21)CCCC3 (stereo not drawn) | 11.0 | -6.9
CN(c1ccc(C(=O)NC2CCCCCC2)cc1)S(=O)(=O)c1ccccc1 | 2.5 | -8.2
CCC/C=C/c1ccc(CN2C(C)C(=O)N(Cc3cn(CCOCOC)nn3)CCS2(=O)=O)cc1 (stereo not drawn) | 4.1 | -16.1
CC1(CC(=O)Nc2ccccc2)NN=C(c2ccccc2)S1 (stereo not drawn) | 73.0* | -2.3
CN(Cc1ccccc1)C(C(=O)NC1CCCC1)c1cc2c(cc1[N+](=O)[O-])OCO2 (stereo not drawn) | 26.0 | 5.6
O=S(=O)(Nc1cccc2cccnc12)c1cc(Cl)c(Cl)cc1Cl | nt | -74.6
Clc1ccc(Cn2cnc3ccccc32)cc1Cl | 51.8* | -4.7
Cc1ccc2[nH]cc(CCN3CC(C(=O)Nc4cccc(Cl)c4)CC3=O)c2c1 (stereo not drawn) | 46.8 | -2.3
CCc1c(C2CCN(C(=O)COc3ccccc3)CC2)noc1N | 20.3 | -6.8
Cc1cc(N2Cc3ccccc3C2)ccc1C=O | 81.9* | 2.9
COCCN=C1Nc2ccccc2NC12CCCN(C(=O)c1cc(-c3ccccc3)n[nH]1)C2 (stereo not drawn) | 66.9* | -3.5
O=C(Nc1ccc(F)cc1)C(C1CCCC1)N1CCN(C(=O)C2CC2)CC1 (stereo not drawn) | 7.8 | -0.1
COc1ccc(-c2cc(C(F)(F)F)n3ncc(C(=O)Nc4cccnc4Cl)c3n2)cc1OC | 2.0 | -4.4
O=C(C=Cc1ccc2ccccc2n1)c1cccc(O)c1 | 7.3 | -16.1
